In publication PMC7862700, “An all-to-all approach to the identification of sequence-specific readers for epigenetic DNA modifications on cytosine”:

Legend:
Test in all cases: DAPPL (digital affinity profiling via proximity ligation, sequencing); 10 mM Tris-HCl pH 7.5, 50 mM NaCl, 1 mM DTT, 4% glycerol, room temperature, 30 min; GST-TFs on glutathione beads, 16-mer random dsDNA library, 0.1% formaldehyde crosslink after washing; high values mean tight binding
FEV = molecular target: T1, FEV (Homo sapiens, UniProt Q99581 1-238); conditions: protein: recombinant; tags: N-terminal GST; dsDNA, one strand shown
T1 sequence: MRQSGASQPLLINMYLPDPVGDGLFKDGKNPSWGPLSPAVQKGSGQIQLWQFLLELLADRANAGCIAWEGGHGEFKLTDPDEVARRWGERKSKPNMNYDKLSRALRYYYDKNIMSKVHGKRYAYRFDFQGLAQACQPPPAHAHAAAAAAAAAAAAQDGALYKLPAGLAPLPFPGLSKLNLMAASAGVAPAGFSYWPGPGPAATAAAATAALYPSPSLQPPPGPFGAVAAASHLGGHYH
Summary of the method: (§1)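 The binding signal reported is, for every hexamer, its read frequency for a factor over its read frequency for the tag-only sample. Reads came from pools of yeast-expressed, GST-fused human transcription factors on glutathione beads, barcoded with DNA and mixed with that sample, which were incubated with 200 nmole of a random double-stranded 16-mer DNA library in Tris/NaCl/DTT/glycerol buffer at room temperature for 30 min. After washing, the pools were crosslinked with 0.1% formaldehyde, proximity-ligated with BsaI/T4 ligase for 1 h at 37 °C, PCR-amplified and sequenced on an Illumina NextSeq500.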

ETV5 = ETV5 (Homo sapiens, UniProt P41161 1-510); conditions: protein: recombinant; tags: N-terminal GST; dsDNA, one strand shown
Chain of ETV5 (P41161 whole entry): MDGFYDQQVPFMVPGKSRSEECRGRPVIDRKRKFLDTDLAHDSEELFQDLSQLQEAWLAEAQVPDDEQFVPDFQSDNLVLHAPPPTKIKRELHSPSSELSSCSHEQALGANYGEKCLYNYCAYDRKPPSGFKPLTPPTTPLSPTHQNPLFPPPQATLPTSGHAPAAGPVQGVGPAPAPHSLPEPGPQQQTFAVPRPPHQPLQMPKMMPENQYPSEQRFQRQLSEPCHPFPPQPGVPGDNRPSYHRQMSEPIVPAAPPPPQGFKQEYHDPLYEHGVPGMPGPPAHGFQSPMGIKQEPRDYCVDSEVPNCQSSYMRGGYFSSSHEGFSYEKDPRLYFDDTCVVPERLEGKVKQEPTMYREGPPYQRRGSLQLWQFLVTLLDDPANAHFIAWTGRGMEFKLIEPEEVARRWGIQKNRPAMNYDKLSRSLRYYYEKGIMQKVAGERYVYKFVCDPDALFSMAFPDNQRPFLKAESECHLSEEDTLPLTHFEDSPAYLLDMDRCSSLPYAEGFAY
Summary of the method: as §1

HSF1 = HSF1 (Homo sapiens, UniProt Q00613 1-529); conditions: protein: recombinant; tags: N-terminal GST; chain copies: 3; dsDNA, one strand shown
Chain of HSF1 (Q00613 whole entry): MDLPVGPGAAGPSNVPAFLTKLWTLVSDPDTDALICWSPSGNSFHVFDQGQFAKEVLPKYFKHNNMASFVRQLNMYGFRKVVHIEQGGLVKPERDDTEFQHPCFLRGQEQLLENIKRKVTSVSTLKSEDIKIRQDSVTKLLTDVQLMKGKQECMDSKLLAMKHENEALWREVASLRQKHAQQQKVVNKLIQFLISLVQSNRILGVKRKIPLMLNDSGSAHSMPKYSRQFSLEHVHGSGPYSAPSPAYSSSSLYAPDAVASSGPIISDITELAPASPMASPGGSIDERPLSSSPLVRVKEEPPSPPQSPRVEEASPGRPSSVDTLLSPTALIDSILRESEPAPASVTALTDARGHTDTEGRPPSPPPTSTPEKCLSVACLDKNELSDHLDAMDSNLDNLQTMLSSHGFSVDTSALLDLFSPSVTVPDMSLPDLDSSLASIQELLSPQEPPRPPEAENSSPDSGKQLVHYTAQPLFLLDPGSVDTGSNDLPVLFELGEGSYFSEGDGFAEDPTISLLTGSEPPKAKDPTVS
Summary of the method: as §1

SPIC = molecular target: T2, SPIC (Homo sapiens, UniProt Q8N5J4 1-248); conditions: protein: recombinant; tags: N-terminal GST; dsDNA, one strand shown
T2 sequence: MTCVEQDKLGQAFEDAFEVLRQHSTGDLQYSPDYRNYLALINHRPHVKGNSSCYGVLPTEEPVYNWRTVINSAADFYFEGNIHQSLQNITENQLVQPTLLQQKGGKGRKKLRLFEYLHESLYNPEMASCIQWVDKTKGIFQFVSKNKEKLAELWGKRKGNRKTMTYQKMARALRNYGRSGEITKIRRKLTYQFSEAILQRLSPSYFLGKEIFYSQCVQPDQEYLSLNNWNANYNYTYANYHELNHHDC
Summary of the method: as §1

ELF4 = ELF4 (Homo sapiens, UniProt Q99607 1-663); conditions: protein: recombinant; tags: N-terminal GST; dsDNA, one strand shown
Chain of ELF4 (Q99607 whole entry): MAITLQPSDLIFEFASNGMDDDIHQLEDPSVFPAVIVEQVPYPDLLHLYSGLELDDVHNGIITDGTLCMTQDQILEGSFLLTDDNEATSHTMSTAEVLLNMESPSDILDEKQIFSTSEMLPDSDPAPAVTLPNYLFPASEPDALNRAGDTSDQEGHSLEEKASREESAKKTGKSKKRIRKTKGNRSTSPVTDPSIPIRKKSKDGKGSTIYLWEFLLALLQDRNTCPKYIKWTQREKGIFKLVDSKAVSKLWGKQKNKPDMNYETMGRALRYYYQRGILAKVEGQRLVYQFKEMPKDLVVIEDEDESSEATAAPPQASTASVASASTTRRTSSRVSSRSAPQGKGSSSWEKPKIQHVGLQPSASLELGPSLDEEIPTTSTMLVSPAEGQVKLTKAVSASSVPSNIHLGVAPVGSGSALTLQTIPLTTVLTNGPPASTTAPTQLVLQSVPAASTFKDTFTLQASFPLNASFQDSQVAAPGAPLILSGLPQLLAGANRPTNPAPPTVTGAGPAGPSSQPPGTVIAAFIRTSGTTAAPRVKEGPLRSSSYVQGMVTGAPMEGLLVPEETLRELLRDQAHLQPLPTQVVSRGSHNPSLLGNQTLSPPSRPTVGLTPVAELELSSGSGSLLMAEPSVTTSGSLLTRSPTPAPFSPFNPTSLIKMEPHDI
Summary of the method: as §1

ELK4 = molecular target: T3, ELK4 (Homo sapiens, UniProt P28324-2 1-405); conditions: protein: recombinant; tags: N-terminal GST; dsDNA, one strand shown
T3 sequence: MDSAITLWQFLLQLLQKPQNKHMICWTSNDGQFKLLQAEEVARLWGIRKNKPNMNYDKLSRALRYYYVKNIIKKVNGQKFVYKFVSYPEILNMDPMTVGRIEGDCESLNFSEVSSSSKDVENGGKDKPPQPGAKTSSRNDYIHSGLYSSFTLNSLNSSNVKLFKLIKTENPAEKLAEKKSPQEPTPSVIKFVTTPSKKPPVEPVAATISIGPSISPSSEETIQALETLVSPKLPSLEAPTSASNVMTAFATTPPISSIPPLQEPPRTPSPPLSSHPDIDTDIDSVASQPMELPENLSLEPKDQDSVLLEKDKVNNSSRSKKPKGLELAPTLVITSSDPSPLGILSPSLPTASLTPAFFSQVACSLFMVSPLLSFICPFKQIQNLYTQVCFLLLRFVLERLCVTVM
Summary of the method: as §1

ETV2 = molecular target: T4, ETV2 (Homo sapiens, UniProt O00321 1-342); conditions: protein: recombinant; tags: N-terminal GST; dsDNA, one strand shown
T4 sequence: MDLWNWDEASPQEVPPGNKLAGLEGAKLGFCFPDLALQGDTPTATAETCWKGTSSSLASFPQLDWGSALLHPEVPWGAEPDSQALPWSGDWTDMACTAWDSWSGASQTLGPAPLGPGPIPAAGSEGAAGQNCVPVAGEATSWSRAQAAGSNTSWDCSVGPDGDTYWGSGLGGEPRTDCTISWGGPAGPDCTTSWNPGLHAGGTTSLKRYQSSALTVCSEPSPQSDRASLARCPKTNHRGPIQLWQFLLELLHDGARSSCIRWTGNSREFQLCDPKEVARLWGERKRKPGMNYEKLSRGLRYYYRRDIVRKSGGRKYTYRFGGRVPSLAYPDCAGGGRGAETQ
Summary of the method: as §1

ELF3 = molecular target: T5, ELF3 (Homo sapiens, UniProt P78545 1-371); conditions: protein: recombinant; tags: N-terminal GST; dsDNA, one strand shown
T5 sequence: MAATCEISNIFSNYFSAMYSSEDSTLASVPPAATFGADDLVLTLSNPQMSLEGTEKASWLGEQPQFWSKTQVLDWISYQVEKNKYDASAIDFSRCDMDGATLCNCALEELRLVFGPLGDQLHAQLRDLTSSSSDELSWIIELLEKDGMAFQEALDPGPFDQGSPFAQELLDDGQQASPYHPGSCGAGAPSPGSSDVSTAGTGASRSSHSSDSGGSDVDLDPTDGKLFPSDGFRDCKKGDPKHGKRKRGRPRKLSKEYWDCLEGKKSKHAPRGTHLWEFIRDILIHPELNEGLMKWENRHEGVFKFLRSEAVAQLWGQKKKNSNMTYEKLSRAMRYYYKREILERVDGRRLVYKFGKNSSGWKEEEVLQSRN
Summary of the method: as §1

ETV1 = ETV1 (Homo sapiens, UniProt P50549 1-477); conditions: protein: recombinant; tags: N-terminal GST; dsDNA, one strand shown
Chain of ETV1 (P50549 whole entry): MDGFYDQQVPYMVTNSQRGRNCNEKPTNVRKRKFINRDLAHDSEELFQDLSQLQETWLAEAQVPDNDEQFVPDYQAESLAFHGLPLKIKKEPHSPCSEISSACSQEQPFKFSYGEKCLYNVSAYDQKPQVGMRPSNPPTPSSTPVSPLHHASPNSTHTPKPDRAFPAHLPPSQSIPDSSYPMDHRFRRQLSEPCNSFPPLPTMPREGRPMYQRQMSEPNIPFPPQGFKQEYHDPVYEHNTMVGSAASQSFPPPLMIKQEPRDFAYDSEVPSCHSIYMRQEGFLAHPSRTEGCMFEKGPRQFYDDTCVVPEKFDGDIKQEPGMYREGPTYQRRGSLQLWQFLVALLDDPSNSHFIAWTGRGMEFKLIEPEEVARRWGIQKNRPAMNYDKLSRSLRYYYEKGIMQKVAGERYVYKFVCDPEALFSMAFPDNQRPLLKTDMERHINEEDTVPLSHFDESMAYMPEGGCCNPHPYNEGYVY
Summary of the method: as §1

ERF = molecular target: T6, ERF (Homo sapiens, UniProt P50548 1-548); conditions: protein: recombinant; tags: N-terminal GST; dsDNA, one strand shown
T6 sequence: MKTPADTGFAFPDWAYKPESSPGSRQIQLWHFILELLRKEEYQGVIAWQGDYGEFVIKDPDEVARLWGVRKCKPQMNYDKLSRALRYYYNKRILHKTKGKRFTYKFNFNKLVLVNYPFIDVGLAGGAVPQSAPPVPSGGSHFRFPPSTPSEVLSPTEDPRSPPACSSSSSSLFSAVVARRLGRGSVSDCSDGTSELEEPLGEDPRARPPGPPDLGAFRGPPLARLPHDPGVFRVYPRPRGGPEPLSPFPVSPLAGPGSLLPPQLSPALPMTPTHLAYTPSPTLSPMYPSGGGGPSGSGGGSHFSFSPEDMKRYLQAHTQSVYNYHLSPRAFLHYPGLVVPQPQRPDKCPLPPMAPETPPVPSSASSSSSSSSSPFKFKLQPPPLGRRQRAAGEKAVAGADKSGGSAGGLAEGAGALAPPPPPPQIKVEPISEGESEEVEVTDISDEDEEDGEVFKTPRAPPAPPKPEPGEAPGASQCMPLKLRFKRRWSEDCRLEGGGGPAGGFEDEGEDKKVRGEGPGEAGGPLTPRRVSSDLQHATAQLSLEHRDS
Summary of the method: as §1

ETV3L = molecular target: T7, ETV3L (Homo sapiens, UniProt Q6ZN32 1-361); conditions: protein: recombinant; tags: N-terminal GST; dsDNA, one strand shown
T7 sequence: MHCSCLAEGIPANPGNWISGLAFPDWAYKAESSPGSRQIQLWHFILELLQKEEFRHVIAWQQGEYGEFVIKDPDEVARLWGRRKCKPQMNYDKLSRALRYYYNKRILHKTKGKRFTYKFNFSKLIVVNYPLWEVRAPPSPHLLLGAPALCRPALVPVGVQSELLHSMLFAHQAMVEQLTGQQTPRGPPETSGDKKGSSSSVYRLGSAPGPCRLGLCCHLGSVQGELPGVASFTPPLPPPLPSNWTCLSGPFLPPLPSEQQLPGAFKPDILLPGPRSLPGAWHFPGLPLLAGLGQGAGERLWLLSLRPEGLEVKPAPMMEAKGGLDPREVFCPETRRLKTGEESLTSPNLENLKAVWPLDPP
Summary of the method: as §1

ETS2 = molecular target: T8, ETS2 (Homo sapiens, UniProt P15036 1-469); conditions: protein: recombinant; tags: N-terminal GST; dsDNA, one strand shown
T8 sequence: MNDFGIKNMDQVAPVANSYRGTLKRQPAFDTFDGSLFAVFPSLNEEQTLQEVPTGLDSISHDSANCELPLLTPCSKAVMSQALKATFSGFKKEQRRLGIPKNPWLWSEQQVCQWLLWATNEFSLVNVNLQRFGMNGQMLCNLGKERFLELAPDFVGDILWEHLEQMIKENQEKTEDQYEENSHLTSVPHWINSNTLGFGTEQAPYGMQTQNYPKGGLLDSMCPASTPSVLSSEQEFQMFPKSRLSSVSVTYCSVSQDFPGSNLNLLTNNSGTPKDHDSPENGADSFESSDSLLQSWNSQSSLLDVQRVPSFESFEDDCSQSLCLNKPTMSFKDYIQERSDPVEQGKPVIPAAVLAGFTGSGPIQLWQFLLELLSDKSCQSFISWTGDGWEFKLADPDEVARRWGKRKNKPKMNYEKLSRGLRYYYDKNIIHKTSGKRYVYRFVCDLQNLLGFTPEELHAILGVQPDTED
Summary of the method: as §1

SPDEF = molecular target: T9, SPDEF (Homo sapiens, UniProt O95238 1-335); conditions: protein: recombinant; tags: N-terminal GST; dsDNA, one strand shown
T9 sequence: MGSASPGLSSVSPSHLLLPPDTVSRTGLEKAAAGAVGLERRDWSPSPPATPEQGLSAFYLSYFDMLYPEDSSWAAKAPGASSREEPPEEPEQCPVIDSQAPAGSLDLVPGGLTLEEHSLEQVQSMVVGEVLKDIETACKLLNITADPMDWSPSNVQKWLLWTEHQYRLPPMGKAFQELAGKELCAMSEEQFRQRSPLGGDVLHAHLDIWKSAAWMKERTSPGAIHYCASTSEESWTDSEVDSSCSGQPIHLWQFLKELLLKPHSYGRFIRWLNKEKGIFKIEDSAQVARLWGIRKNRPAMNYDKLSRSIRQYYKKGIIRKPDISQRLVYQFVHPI
Summary of the method: as §1

ETV7 = molecular target: T10, ETV7 (Homo sapiens, UniProt Q9Y603 1-341); conditions: protein: recombinant; tags: N-terminal GST; dsDNA, one strand shown
T10 sequence: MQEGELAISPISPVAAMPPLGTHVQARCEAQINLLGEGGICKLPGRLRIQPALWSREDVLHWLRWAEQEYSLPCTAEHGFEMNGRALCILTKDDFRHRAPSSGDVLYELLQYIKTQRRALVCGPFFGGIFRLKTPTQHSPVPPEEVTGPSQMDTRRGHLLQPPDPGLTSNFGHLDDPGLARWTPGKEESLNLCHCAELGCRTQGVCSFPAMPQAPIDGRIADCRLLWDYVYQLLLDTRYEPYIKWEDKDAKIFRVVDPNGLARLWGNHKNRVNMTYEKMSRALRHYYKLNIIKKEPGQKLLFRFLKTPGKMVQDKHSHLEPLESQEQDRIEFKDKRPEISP
Summary of the method: as §1

ELF5 = molecular target: T11, ELF5 (Homo sapiens, UniProt Q9UKW6-2 1-255); conditions: protein: recombinant; tags: N-terminal GST; dsDNA, one strand shown
T11 sequence: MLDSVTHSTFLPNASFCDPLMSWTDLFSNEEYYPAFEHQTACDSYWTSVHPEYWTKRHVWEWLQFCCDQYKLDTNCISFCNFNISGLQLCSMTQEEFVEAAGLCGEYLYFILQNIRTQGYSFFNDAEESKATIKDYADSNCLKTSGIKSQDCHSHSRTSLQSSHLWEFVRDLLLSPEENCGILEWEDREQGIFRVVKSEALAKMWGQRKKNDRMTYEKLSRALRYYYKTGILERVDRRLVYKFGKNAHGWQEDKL
Summary of the method: as §1

ETV3 = molecular target: T12, ETV3 (Homo sapiens, UniProt P41162-2 1-143); conditions: protein: recombinant; tags: N-terminal GST; dsDNA, one strand shown
T12 sequence: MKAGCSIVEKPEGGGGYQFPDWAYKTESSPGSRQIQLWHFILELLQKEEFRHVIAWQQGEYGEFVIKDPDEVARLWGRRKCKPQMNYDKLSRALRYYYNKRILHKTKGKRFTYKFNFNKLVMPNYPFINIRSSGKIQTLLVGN
Summary of the method: as §1

ETV6 = ETV6 (Homo sapiens, UniProt P41212 1-452); conditions: protein: recombinant; tags: N-terminal GST; dsDNA, one strand shown
Chain of ETV6 (P41212 whole entry): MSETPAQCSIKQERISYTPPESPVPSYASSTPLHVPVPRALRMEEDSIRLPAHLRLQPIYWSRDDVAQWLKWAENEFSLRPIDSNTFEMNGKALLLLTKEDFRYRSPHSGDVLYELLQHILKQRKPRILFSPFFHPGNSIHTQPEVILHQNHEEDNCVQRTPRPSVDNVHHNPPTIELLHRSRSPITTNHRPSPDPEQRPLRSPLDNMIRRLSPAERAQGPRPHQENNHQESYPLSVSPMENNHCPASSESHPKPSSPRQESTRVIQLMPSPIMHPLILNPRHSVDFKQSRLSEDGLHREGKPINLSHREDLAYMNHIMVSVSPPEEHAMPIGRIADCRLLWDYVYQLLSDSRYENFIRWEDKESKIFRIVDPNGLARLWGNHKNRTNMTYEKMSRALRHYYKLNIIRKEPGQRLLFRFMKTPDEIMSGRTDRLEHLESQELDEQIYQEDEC
Summary of the method: as §1

## GGCACT
FEV
  binding signal: 1.46 fold enrichment (6-mer frequency, TF over GST control)
ETV5
  binding signal: 1.32 fold enrichment (6-mer frequency, TF over GST control)
HSF1
  binding signal: 1.03 fold enrichment (6-mer frequency, TF over GST control)
SPIC
  binding signal: 1.24 fold enrichment (6-mer frequency, TF over GST control)
ELF4
  binding signal: 1.26 fold enrichment (6-mer frequency, TF over GST control)
ELK4
  binding signal: 1.28 fold enrichment (6-mer frequency, TF over GST control)
ETV2
  binding signal: 1.19 fold enrichment (6-mer frequency, TF over GST control)
ELF3
  binding signal: 1.29 fold enrichment (6-mer frequency, TF over GST control)
ETV1
  binding signal: 1.38 fold enrichment (6-mer frequency, TF over GST control)
ERF
  binding signal: 1.26 fold enrichment (6-mer frequency, TF over GST control)
ETV3L
  binding signal: 1.27 fold enrichment (6-mer frequency, TF over GST control)
ETS2
  binding signal: 1.24 fold enrichment (6-mer frequency, TF over GST control)
SPDEF
  binding signal: 1.24 fold enrichment (6-mer frequency, TF over GST control)
ETV7
  binding signal: 1.26 fold enrichment (6-mer frequency, TF over GST control)
ELF5
  binding signal: 1.11 fold enrichment (6-mer frequency, TF over GST control)
ETV3
  binding signal: 1.29 fold enrichment (6-mer frequency, TF over GST control)
ETV6
  binding signal: 1.31 fold enrichment (6-mer frequency, TF over GST control)
